# Measured values: article PMC11006913
# Substitutions are numbered along the chain they refer to.
# How the values were obtained:
# Experiment in all cases: PBM; 200 nM protein, PBS
# Settings in all cases: dsDNA, one strand shown
# HOXA7 [1] = target: HOXA7 (Homo sapiens, UniProt P31268 116-202)
# HOXA7 [2] = target: HOXA7 (Homo sapiens, UniProt P31268 116-202, W177C)
# HOXC10 = HOXC10 (Homo sapiens, UniProt Q9NYD6 254-340)
# NKX2-4 = target: T1, NKX2-4 (Homo sapiens, UniProt Q9H2Z4 175-261, T231S)
# T1 sequence: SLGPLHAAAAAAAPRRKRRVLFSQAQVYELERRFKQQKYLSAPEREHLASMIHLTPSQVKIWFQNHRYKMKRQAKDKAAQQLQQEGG
# NKX2-6 [3] = target: T2, NKX2-6 (Homo sapiens, UniProt A6NCS4 118-204, R150C)
# T2 sequence: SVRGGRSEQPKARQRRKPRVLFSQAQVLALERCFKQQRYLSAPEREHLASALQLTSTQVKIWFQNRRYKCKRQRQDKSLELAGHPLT
# NKX2-6 [4] = target: T3, NKX2-6 (Homo sapiens, UniProt A6NCS4 118-204, F151L)
# T3 sequence: T2 sequence with C33R, F34L
# NKX3-2 [5] = target: NKX3-2 (Homo sapiens, UniProt P78367 192-278, P234S)
# NKX3-2 [6] = target: NKX3-2 (Homo sapiens, UniProt P78367 192-278)
# Chain of NKX3-2 (Homo sapiens, UniProt P78367 192-278) (P78367 192-278): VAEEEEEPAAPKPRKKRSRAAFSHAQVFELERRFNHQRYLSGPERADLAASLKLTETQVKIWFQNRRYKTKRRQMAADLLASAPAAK
# Chain of HOXA7 (Homo sapiens, UniProt P31268 116-202) (P31268 116-202): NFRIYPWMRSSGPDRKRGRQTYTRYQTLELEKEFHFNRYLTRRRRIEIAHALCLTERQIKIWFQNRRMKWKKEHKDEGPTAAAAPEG
# Chain of HOXC10 (Q9NYD6 254-340): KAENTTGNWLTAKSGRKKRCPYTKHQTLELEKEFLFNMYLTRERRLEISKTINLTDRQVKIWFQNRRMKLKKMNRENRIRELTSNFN
# Chain of HOXA7 (Homo sapiens, UniProt P31268 116-202, W177C) (P31268 116-202 W177C): as the sequence (P31268 116-202) above, with W62C counted along it
# Chain of NKX3-2 (Homo sapiens, UniProt P78367 192-278, P234S) (P78367 192-278 P234S): as the sequence (P78367 192-278) above, with P43S counted along it
sequence,measurement,setting,value
AAATGGGG,binding signal,HOXA7 [1],"9.82 upbm affinity estimate (log intensity, higher = more binding, comparable within an allelic series)"
same,binding signal,HOXA7 [2],"8.64 upbm affinity estimate (log intensity, higher = more binding, comparable within an allelic series)"
CTCTGAGC,binding signal,HOXA7 [1],"8.36 upbm affinity estimate (log intensity, higher = more binding, comparable within an allelic series)"
same,binding signal,HOXA7 [2],"8.46 upbm affinity estimate (log intensity, higher = more binding, comparable within an allelic series)"
CGAGGACG,binding signal,HOXA7 [1],"8.54 upbm affinity estimate (log intensity, higher = more binding, comparable within an allelic series)"
same,binding signal,HOXA7 [2],"8.4 upbm affinity estimate (log intensity, higher = more binding, comparable within an allelic series)"
GGGTACCC,binding signal,HOXA7 [1],"8.53 upbm affinity estimate (log intensity, higher = more binding, comparable within an allelic series)"
same,binding signal,HOXA7 [2],"8.44 upbm affinity estimate (log intensity, higher = more binding, comparable within an allelic series)"
CAGAGGAG,binding signal,HOXA7 [1],"8.43 upbm affinity estimate (log intensity, higher = more binding, comparable within an allelic series)"
same,binding signal,HOXA7 [2],"8.46 upbm affinity estimate (log intensity, higher = more binding, comparable within an allelic series)"
AGAATTAC,binding signal,HOXA7 [1],"9.68 upbm affinity estimate (log intensity, higher = more binding, comparable within an allelic series)"
same,binding signal,HOXA7 [2],"8.8 upbm affinity estimate (log intensity, higher = more binding, comparable within an allelic series)"
AGAGACTG,binding signal,HOXA7 [1],"8.18 upbm affinity estimate (log intensity, higher = more binding, comparable within an allelic series)"
same,binding signal,HOXA7 [2],"8.35 upbm affinity estimate (log intensity, higher = more binding, comparable within an allelic series)"
AGGCTGGA,binding signal,HOXA7 [1],"8.5 upbm affinity estimate (log intensity, higher = more binding, comparable within an allelic series)"
same,binding signal,HOXA7 [2],"8.45 upbm affinity estimate (log intensity, higher = more binding, comparable within an allelic series)"
CCAGAGGA,binding signal,HOXA7 [1],"8.4 upbm affinity estimate (log intensity, higher = more binding, comparable within an allelic series)"
same,binding signal,HOXA7 [2],"8.47 upbm affinity estimate (log intensity, higher = more binding, comparable within an allelic series)"
CTGAAGGC,binding signal,HOXA7 [1],"8.34 upbm affinity estimate (log intensity, higher = more binding, comparable within an allelic series)"
same,binding signal,HOXA7 [2],"8.31 upbm affinity estimate (log intensity, higher = more binding, comparable within an allelic series)"
AAGGCTAC,binding signal,HOXA7 [1],"8.53 upbm affinity estimate (log intensity, higher = more binding, comparable within an allelic series)"
same,binding signal,HOXA7 [2],"8.49 upbm affinity estimate (log intensity, higher = more binding, comparable within an allelic series)"
CCATTACA,binding signal,HOXA7 [1],"10.6 upbm affinity estimate (log intensity, higher = more binding, comparable within an allelic series)"
same,binding signal,HOXA7 [2],"8.97 upbm affinity estimate (log intensity, higher = more binding, comparable within an allelic series)"
CAGTAATC,binding signal,HOXA7 [1],"9.67 upbm affinity estimate (log intensity, higher = more binding, comparable within an allelic series)"
same,binding signal,HOXA7 [2],"8.66 upbm affinity estimate (log intensity, higher = more binding, comparable within an allelic series)"
CCATTTAA,binding signal,HOXA7 [1],"10.5 upbm affinity estimate (log intensity, higher = more binding, comparable within an allelic series)"
same,binding signal,HOXA7 [2],"8.76 upbm affinity estimate (log intensity, higher = more binding, comparable within an allelic series)"
CAGCGTGG,binding signal,HOXA7 [1],"8.45 upbm affinity estimate (log intensity, higher = more binding, comparable within an allelic series)"
same,binding signal,HOXA7 [2],"8.4 upbm affinity estimate (log intensity, higher = more binding, comparable within an allelic series)"
AGCAGAAG,binding signal,HOXA7 [1],"8.46 upbm affinity estimate (log intensity, higher = more binding, comparable within an allelic series)"
same,binding signal,HOXA7 [2],"8.54 upbm affinity estimate (log intensity, higher = more binding, comparable within an allelic series)"
CACCGCTA,binding signal,HOXA7 [1],"8.52 upbm affinity estimate (log intensity, higher = more binding, comparable within an allelic series)"
same,binding signal,HOXA7 [2],"8.43 upbm affinity estimate (log intensity, higher = more binding, comparable within an allelic series)"
CCTCGAGG,binding signal,HOXA7 [1],"8.59 upbm affinity estimate (log intensity, higher = more binding, comparable within an allelic series)"
same,binding signal,HOXA7 [2],"8.59 upbm affinity estimate (log intensity, higher = more binding, comparable within an allelic series)"
CGGAAGGC,binding signal,HOXA7 [1],"8.5 upbm affinity estimate (log intensity, higher = more binding, comparable within an allelic series)"
same,binding signal,HOXA7 [2],"8.35 upbm affinity estimate (log intensity, higher = more binding, comparable within an allelic series)"
CACATAAC,binding signal,HOXA7 [1],"9.46 upbm affinity estimate (log intensity, higher = more binding, comparable within an allelic series)"
same,binding signal,HOXA7 [2],"8.81 upbm affinity estimate (log intensity, higher = more binding, comparable within an allelic series)"
CTCAGCTC,binding signal,HOXA7 [1],"8.44 upbm affinity estimate (log intensity, higher = more binding, comparable within an allelic series)"
same,binding signal,HOXA7 [2],"8.39 upbm affinity estimate (log intensity, higher = more binding, comparable within an allelic series)"
AGATAAAC,binding signal,HOXA7 [1],"9.31 upbm affinity estimate (log intensity, higher = more binding, comparable within an allelic series)"
same,binding signal,HOXA7 [2],"8.79 upbm affinity estimate (log intensity, higher = more binding, comparable within an allelic series)"
GCTCGGTA,binding signal,HOXA7 [1],"8.46 upbm affinity estimate (log intensity, higher = more binding, comparable within an allelic series)"
same,binding signal,HOXA7 [2],"8.43 upbm affinity estimate (log intensity, higher = more binding, comparable within an allelic series)"
GCAAGCTA,binding signal,HOXA7 [1],"8.39 upbm affinity estimate (log intensity, higher = more binding, comparable within an allelic series)"
same,binding signal,HOXA7 [2],"8.42 upbm affinity estimate (log intensity, higher = more binding, comparable within an allelic series)"
CCTTCGAC,binding signal,HOXA7 [1],"8.4 upbm affinity estimate (log intensity, higher = more binding, comparable within an allelic series)"
same,binding signal,HOXA7 [2],"8.45 upbm affinity estimate (log intensity, higher = more binding, comparable within an allelic series)"
TATGCGCA,binding signal,HOXC10,"10.8 upbm affinity estimate (log intensity, higher = more binding, comparable within an allelic series)"
GGCCTGAA,binding signal,HOXA7 [1],"8.61 upbm affinity estimate (log intensity, higher = more binding, comparable within an allelic series)"
same,binding signal,HOXA7 [2],"8.38 upbm affinity estimate (log intensity, higher = more binding, comparable within an allelic series)"
ACCTGCAC,binding signal,HOXA7 [1],"8.57 upbm affinity estimate (log intensity, higher = more binding, comparable within an allelic series)"
same,binding signal,HOXA7 [2],"8.45 upbm affinity estimate (log intensity, higher = more binding, comparable within an allelic series)"
ATCATCTA,binding signal,HOXA7 [1],"9.36 upbm affinity estimate (log intensity, higher = more binding, comparable within an allelic series)"
same,binding signal,HOXA7 [2],"8.74 upbm affinity estimate (log intensity, higher = more binding, comparable within an allelic series)"
AAGCGGCG,binding signal,HOXA7 [1],"8.49 upbm affinity estimate (log intensity, higher = more binding, comparable within an allelic series)"
same,binding signal,HOXA7 [2],"8.33 upbm affinity estimate (log intensity, higher = more binding, comparable within an allelic series)"
ACAGCGAG,binding signal,HOXA7 [1],"8.39 upbm affinity estimate (log intensity, higher = more binding, comparable within an allelic series)"
same,binding signal,HOXA7 [2],"8.41 upbm affinity estimate (log intensity, higher = more binding, comparable within an allelic series)"
ACCCCCCT,binding signal,HOXA7 [1],"8.3 upbm affinity estimate (log intensity, higher = more binding, comparable within an allelic series)"
same,binding signal,HOXA7 [2],"8.32 upbm affinity estimate (log intensity, higher = more binding, comparable within an allelic series)"
GCACTTTA,binding signal,NKX2-4,"12.8 upbm affinity estimate (log intensity, higher = more binding, comparable within an allelic series)"
same,binding signal,NKX2-6 [3],"11.7 upbm affinity estimate (log intensity, higher = more binding, comparable within an allelic series)"
same,binding signal,NKX2-6 [4],"10.7 upbm affinity estimate (log intensity, higher = more binding, comparable within an allelic series)"
same,binding signal,NKX3-2 [5],"12.5 upbm affinity estimate (log intensity, higher = more binding, comparable within an allelic series)"
same,binding signal,NKX3-2 [6],"12.6 upbm affinity estimate (log intensity, higher = more binding, comparable within an allelic series)"
ATTCGTAA,binding signal,HOXC10,"10.8 upbm affinity estimate (log intensity, higher = more binding, comparable within an allelic series)"
AGATGTTA,binding signal,HOXC10,"10.8 upbm affinity estimate (log intensity, higher = more binding, comparable within an allelic series)"
CTGGATGC,binding signal,HOXA7 [1],"8.4 upbm affinity estimate (log intensity, higher = more binding, comparable within an allelic series)"
same,binding signal,HOXA7 [2],"8.44 upbm affinity estimate (log intensity, higher = more binding, comparable within an allelic series)"
AGATATGG,binding signal,HOXC10,"10.7 upbm affinity estimate (log intensity, higher = more binding, comparable within an allelic series)"
TGTTACAA,binding signal,HOXC10,"10.6 upbm affinity estimate (log intensity, higher = more binding, comparable within an allelic series)"
AGCATGCT,binding signal,HOXA7 [1],"8.54 upbm affinity estimate (log intensity, higher = more binding, comparable within an allelic series)"
same,binding signal,HOXA7 [2],"8.54 upbm affinity estimate (log intensity, higher = more binding, comparable within an allelic series)"
CAAAGCGG,binding signal,HOXA7 [1],"8.47 upbm affinity estimate (log intensity, higher = more binding, comparable within an allelic series)"
same,binding signal,HOXA7 [2],"8.45 upbm affinity estimate (log intensity, higher = more binding, comparable within an allelic series)"
TACGTTAA,binding signal,HOXA7 [1],"9.58 upbm affinity estimate (log intensity, higher = more binding, comparable within an allelic series)"
same,binding signal,HOXA7 [2],"8.79 upbm affinity estimate (log intensity, higher = more binding, comparable within an allelic series)"
TATGTGCA,binding signal,HOXC10,"10.7 upbm affinity estimate (log intensity, higher = more binding, comparable within an allelic series)"
GCAAGCGA,binding signal,HOXA7 [1],"8.55 upbm affinity estimate (log intensity, higher = more binding, comparable within an allelic series)"
same,binding signal,HOXA7 [2],"8.45 upbm affinity estimate (log intensity, higher = more binding, comparable within an allelic series)"
AACAATCA,binding signal,HOXC10,"10.9 upbm affinity estimate (log intensity, higher = more binding, comparable within an allelic series)"
AAATTACG,binding signal,HOXA7 [1],"10.3 upbm affinity estimate (log intensity, higher = more binding, comparable within an allelic series)"
same,binding signal,HOXA7 [2],"8.82 upbm affinity estimate (log intensity, higher = more binding, comparable within an allelic series)"
GGTTATAC,binding signal,HOXC10,"10.8 upbm affinity estimate (log intensity, higher = more binding, comparable within an allelic series)"
CCTTCCGC,binding signal,HOXA7 [1],"8.39 upbm affinity estimate (log intensity, higher = more binding, comparable within an allelic series)"
same,binding signal,HOXA7 [2],"8.37 upbm affinity estimate (log intensity, higher = more binding, comparable within an allelic series)"
AGGAGCCT,binding signal,HOXA7 [1],"8.33 upbm affinity estimate (log intensity, higher = more binding, comparable within an allelic series)"
same,binding signal,HOXA7 [2],"8.35 upbm affinity estimate (log intensity, higher = more binding, comparable within an allelic series)"
GTACTTTA,binding signal,NKX2-4,"12.8 upbm affinity estimate (log intensity, higher = more binding, comparable within an allelic series)"
AGCGCCGA,binding signal,HOXA7 [1],"8.38 upbm affinity estimate (log intensity, higher = more binding, comparable within an allelic series)"
same,binding signal,HOXA7 [2],"8.29 upbm affinity estimate (log intensity, higher = more binding, comparable within an allelic series)"
